Screening data (PubChem)
Shown are actives, neighbours in structure and some others; about 5.2% of the full set was active somewhere.
CendR NRP1 mod = modulators of CendR peptide binding to human neuropilin-1; O14786; FAM-RPARPAR peptide binding to NRP-1, fluorescence polarization; inhibition, % at 25 µM; 0.85% of 360,000 active;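 active means inhibition or corrected inhibition above about 18%, plus a signal ratio from 0.5 to 1.5, limit read from the data, passing the limit was not always enough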
Target sequence (O14786 whole entry, looked up): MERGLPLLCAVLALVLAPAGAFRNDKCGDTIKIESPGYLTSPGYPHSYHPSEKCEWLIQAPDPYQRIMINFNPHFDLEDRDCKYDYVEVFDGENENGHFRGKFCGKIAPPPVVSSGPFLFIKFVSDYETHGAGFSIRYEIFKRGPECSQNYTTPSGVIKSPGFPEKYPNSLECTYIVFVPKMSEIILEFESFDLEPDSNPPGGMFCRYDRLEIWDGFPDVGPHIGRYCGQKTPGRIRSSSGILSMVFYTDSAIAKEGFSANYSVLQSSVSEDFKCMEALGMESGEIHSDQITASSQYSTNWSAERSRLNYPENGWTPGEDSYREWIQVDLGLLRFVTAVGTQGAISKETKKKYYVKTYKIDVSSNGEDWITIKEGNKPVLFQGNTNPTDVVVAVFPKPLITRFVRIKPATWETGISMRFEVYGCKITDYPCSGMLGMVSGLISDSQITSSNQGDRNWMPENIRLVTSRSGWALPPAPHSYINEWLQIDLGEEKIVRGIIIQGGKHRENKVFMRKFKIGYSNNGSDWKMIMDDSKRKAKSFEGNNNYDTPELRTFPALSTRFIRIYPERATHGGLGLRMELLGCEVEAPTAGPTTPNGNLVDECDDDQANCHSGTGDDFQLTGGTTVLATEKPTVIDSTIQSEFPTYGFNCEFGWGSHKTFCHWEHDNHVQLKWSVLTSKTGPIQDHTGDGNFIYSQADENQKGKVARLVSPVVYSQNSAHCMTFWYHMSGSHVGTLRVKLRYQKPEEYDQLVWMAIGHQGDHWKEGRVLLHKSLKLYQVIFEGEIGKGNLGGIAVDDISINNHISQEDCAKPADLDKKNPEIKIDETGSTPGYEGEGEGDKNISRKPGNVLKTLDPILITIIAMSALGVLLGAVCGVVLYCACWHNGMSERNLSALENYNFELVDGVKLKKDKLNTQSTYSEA
A3G deaminase = APOBEC3G (human) deaminase inhibition; recombinant A3G, ssDNA deamination FAM/TAMRA fluorescence; inhibition, % at 20 µM; 0.28% of 330,000 active;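 active means inhibition of at least 40% at 20 µM, with no more than 30% in the related APOBEC3A deaminase screen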;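 further: plate controls were DMSO wells with A3G for no effect and wells lacking A3G enzyme for full effect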
CR mimetic SO = caloric restriction mimetics inhibiting age-related superoxide in yeast; S. cerevisiae aged cells, superoxide DHE fluorescence; stronger effect = lower value; superoxide response (% of plate mean), % at 10 µM; 0.18% of 330,000 active; AID 2690;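 active means superoxide response under a set limit, about three screen SD below normal, cut at about 65% in these data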;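 further: yeast aged for seven days with compound at 30 °C before DHE staining; 100% = average MFI of all compound-treated wells on the plate with controls excluded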
APOBEC3A inh = inhibitors of human APOBEC3A DNA deaminase; 0.41% of 330,000 active; recombinant A3A, FAM/TAMRA ssDNA deamination fluorescence; inhibition, % at 20 µM; P31941;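 active means at least 40% inhibition at 20 µM here, with at most 30% in a related deaminase screen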;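 further: plate controls were A3A with DMSO for no effect and wells lacking A3A enzyme for full effect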
PfM18AAP inh = PfM18AAP enzyme inhibition. recombinant PfM18AAP, H-Glu-NHMec fluorogenic cleavage. inhibition, % at 7.35 µM. 1.2% of 290,000 active. AID 1822;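 active means inhibition above the campaign mean inhibition over all tested compounds plus 3 SD, cut at about 28% in these data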;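 further: 0% = plate median of test compound wells and 100% = 2 mM ZnCl2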
ALR H2O2 inh = blocks human ALR sulfhydryl oxidase activity; P55789; AID 485317; inhibition, % (concentration not given with the values); 3.8% of 290,000 active; purified ALR, DTT oxidation, H2O2 HRP-luminol luminescence;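 active means mean replicate inhibition above about 79%, with every replicate also reaching it, limit read from the data; inconclusive means only one of the two criteria met; inactive means mean below limit and not every replicate reaching it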
An asterisk follows results filed as active.

For CCCn1c(/C=C/c2ccccc2)nc2ccccc21 the results were CendR NRP1 mod -11.7, A3G deaminase -4.4, CR mimetic SO 99.0, APOBEC3A inh -1.9, PfM18AAP inh 11.7 and ALR H2O2 inh 1.4.
O=C1c2ccccc2C(=O)N1CCSC(=S)N1CCOCC1 was read as CendR NRP1 mod 2.7, A3G deaminase -7.2, CR mimetic SO 109.2, APOBEC3A inh -5.4, PfM18AAP inh -2.2 and ALR H2O2 inh -1.8.
For CCOc1ccc(C(=O)NNC2CC(=O)N(CCc3ccccc3)C2=O)cc1OC (stereo not drawn) the results were CendR NRP1 mod -4.0, A3G deaminase -2.3, CR mimetic SO 102.6, APOBEC3A inh 0.2, PfM18AAP inh 2.5 and ALR H2O2 inh -3.6.
Screening O=Cc1ccc2noc(-c3ccc(F)cc3)c2c1 returned CendR NRP1 mod 23.8*, A3G deaminase 10.7, CR mimetic SO 107.5, APOBEC3A inh 4.5, PfM18AAP inh 6.6 and ALR H2O2 inh 10.6.
Cc1nc(N)sc1C(=O)N/N=C/c1c[nH]c2ccccc12 was read as CendR NRP1 mod -6.9, A3G deaminase -9.7, CR mimetic SO 108.8, APOBEC3A inh -4.6, PfM18AAP inh 10.0 and ALR H2O2 inh 90.6*.
`Cc1ccccc1-c1noc(-c2ccccc2C(=O)N2CCCC2)n1` gave CendR NRP1 mod 20.1*, A3G deaminase -7.8, CR mimetic SO 91.1, APOBEC3A inh -5.5 and PfM18AAP inh -7.1.
For CCN1CCN(c2nc(-c3ccccc3)nc3ccccc23)CC1 the results were CendR NRP1 mod -12.1, A3G deaminase -3.1, CR mimetic SO 103.7, APOBEC3A inh 1.4 and PfM18AAP inh -2.9.
Screening COc1ccc(NC2c3ccccc3C(=O)N2c2cccnc2)cc1 (stereo not drawn) returned CendR NRP1 mod 4.0, A3G deaminase 3.9, CR mimetic SO 101.9, APOBEC3A inh 3.0, PfM18AAP inh 4.3 and ALR H2O2 inh 88.3*.
`COc1ccc(N2CCN(Cc3nc4ccccc4n3C)CC2)cc1` gave CendR NRP1 mod 4.8, A3G deaminase -1.7, CR mimetic SO 109.5, APOBEC3A inh -2.5, PfM18AAP inh 2.8 and ALR H2O2 inh 88.6*.
For CC1CCCN(C(=S)Nc2ccc(Nc3ccccc3)cc2)C1 (stereo not drawn) the results were CendR NRP1 mod 3.6, A3G deaminase -2.2, CR mimetic SO 103.7, APOBEC3A inh -3.4, PfM18AAP inh 4.8 and ALR H2O2 inh 99.3*.
For CCOC(=O)COc1ccc(S(=O)(=O)N2CCN(c3ccc(OC)cc3)CC2)cc1 the results were CendR NRP1 mod 3.0, A3G deaminase -5.9, CR mimetic SO 111.0, APOBEC3A inh -1.2, PfM18AAP inh -8.0 and ALR H2O2 inh 10.6.
N#Cc1nc(-c2ccco2)oc1NCc1ccc(F)cc1 was read as CendR NRP1 mod 23.3*, A3G deaminase -4.4, CR mimetic SO 88.7, APOBEC3A inh 1.9, PfM18AAP inh -5.0 and ALR H2O2 inh inconclusive.
Cc1nc(SCC(=O)N2CC(C)OC(C)C2)nc(C)c1C (stereo not drawn) was read as CendR NRP1 mod 7.0, A3G deaminase -2.8, CR mimetic SO 89.4, APOBEC3A inh 2.1, PfM18AAP inh -5.5 and ALR H2O2 inh -17.8.
For CCC(C)c1ccccc1N1CC(C(=O)Nc2ccccc2N2CCCC2)CC1=O (stereo not drawn) the results were CendR NRP1 mod 4.1, A3G deaminase -7.5, CR mimetic SO 86.6, APOBEC3A inh -6.5, PfM18AAP inh 20.7 and ALR H2O2 inh 70.9.
`O=C(Nc1ccc(F)cc1)C1CCCO1` (stereo not drawn) gave CendR NRP1 mod -3.5, A3G deaminase -4.4, CR mimetic SO 109.8, APOBEC3A inh -2.2, PfM18AAP inh 6.7 and ALR H2O2 inh -4.0.
`COC(=O)c1ccc(/C=C/C(=O)O)cc1` gave CendR NRP1 mod -10.6, A3G deaminase -4.2, CR mimetic SO 102.7, APOBEC3A inh 0.4, PfM18AAP inh -5.6 and ALR H2O2 inh -22.7.
`CCOC(=O)CSCc1nc(-c2ccc(Cl)cc2)oc1C` gave CendR NRP1 mod 13.6, A3G deaminase -5.3, CR mimetic SO 98.7, APOBEC3A inh -1.5, PfM18AAP inh 1.5 and ALR H2O2 inh 73.1.
`Cc1c(NC(=O)c2csc3c2CCCC3)c(=O)n(-c2ccccc2)n1C` gave CendR NRP1 mod 9.0, A3G deaminase -8.6, CR mimetic SO 94.2, APOBEC3A inh -1.0 and PfM18AAP inh -3.4.
For Cc1ccc(N2CC(C(=O)N3CCOCC3)CC2=O)cc1C (stereo not drawn) the results were CendR NRP1 mod -5.7, A3G deaminase 2.5, CR mimetic SO 98.4, APOBEC3A inh -3.9, PfM18AAP inh -2.2 and ALR H2O2 inh -9.0.
Screening Cc1ccc(S(=O)(=O)N2CCCCC2CCNC(=O)C(=O)NC2CC2)cc1 (stereo not drawn) returned CendR NRP1 mod -5.4, A3G deaminase -6.2, CR mimetic SO 93.9, APOBEC3A inh -0.2 and ALR H2O2 inh 2.7.
For COc1nc(Oc2ccc(/C=N/O)cc2)nc(N(C)C)n1 the results were CendR NRP1 mod 15.4, A3G deaminase -3.3, CR mimetic SO 90.7, APOBEC3A inh -2.5, PfM18AAP inh -6.9 and ALR H2O2 inh 98.6*.
CCn1c(N)c(C(=O)NCCCOC)sc1=S was read as CendR NRP1 mod -6.3, A3G deaminase 25.6, CR mimetic SO 93.4, APOBEC3A inh -4.1, PfM18AAP inh 14.7 and ALR H2O2 inh 98.8*.
Screening CC(=O)c1cccc(CN2CCC(n3nccc3NC(=O)CCc3ccccc3)CC2)c1 returned CendR NRP1 mod -7.7, A3G deaminase -5.5, CR mimetic SO 105.5, APOBEC3A inh 0.1, PfM18AAP inh -0.4 and ALR H2O2 inh -7.1.
Screening CCOC(=O)c1c(-c2ccc(-c3ccccc3)cc2)csc1NC(=O)C1C2CCC(O2)C1C(=O)O (stereo not drawn) returned CendR NRP1 mod -2.3, A3G deaminase -5.1, CR mimetic SO 98.2, APOBEC3A inh -2.1, PfM18AAP inh -4.3 and ALR H2O2 inh 96.4*.
`Cc1ccc(NCC(O)C(O)C(O)CO)c(N=Nc2ccccc2)c1C` (stereo not drawn) gave CendR NRP1 mod -2.4, A3G deaminase 6.3, CR mimetic SO 107.8, APOBEC3A inh 4.4, PfM18AAP inh 5.0 and ALR H2O2 inh 98.8*.
Screening Cn1c(=O)c2c(SC3CCCC3)nc(CC(C)(C)C)nc2n(C)c1=O returned PfM18AAP inh -2.2.
CN(C)Cc1ccccc1Sc1ccc(O)cc1O was read as CendR NRP1 mod 8.2, A3G deaminase -7.6, CR mimetic SO 104.0, APOBEC3A inh -3.4, PfM18AAP inh 8.7 and ALR H2O2 inh 99.5*.
Screening O=C(c1cc(C(=O)c2ccco2)cc(C(=O)c2ccco2)c1)c1ccco1 returned CendR NRP1 mod -1.3, A3G deaminase 0.5, CR mimetic SO 105.2, APOBEC3A inh 6.7, PfM18AAP inh -12.5 and ALR H2O2 inh 96.8*.
For O=C(O)CCCCCN1C(=O)/C(=C/c2cn(-c3ccccc3)nc2-c2cccs2)SC1=S the results were CendR NRP1 mod -121.2.
Screening Cc1ccc(N2CCN(S(=O)(=O)N3CCCCC3)CC2)cc1Cl returned CendR NRP1 mod -1.3, A3G deaminase -3.4, CR mimetic SO 83.2, APOBEC3A inh 1.1, PfM18AAP inh -3.5 and ALR H2O2 inh -1.9.
CN(CC(=O)N1CC=C(c2ccccc2)CC1)S(=O)(=O)c1ccc2c(c1)c(=O)n(C)c(=O)n2C was read as CendR NRP1 mod -7.0, A3G deaminase -6.5, CR mimetic SO 98.5, APOBEC3A inh -1.2 and PfM18AAP inh 2.7.
